PfHsp90 yeast 2: growth inhibition of PfHsp90-expressing yeast, primary screen, antimalarial PfHsp90 inhibitor project, S. cerevisiae, BacTiter-Glo luminescence, single point, set 2 | BacTiter-Glo ATP, 48 h; yeast lacking PDR1 and PDR3 efflux regulators | inhibition, % at 9.4 µM | 310,000 compounds, 0.32% hits | AID 504621, 2011;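 active means every replicate shows inhibition above about 80%, whatever the replicate mean, limit read from the data; inconclusive means mean inhibition reaches the set limit but some replicate falls short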
SKKanGAS inh: S. pyogenes SKKanGAS growth inhibitors in kanamycin, primary screen, streptokinase expression inhibitor project, SKKanGAS strain, BacTiter-Glo luminescence; inhibition, % at 7.5 µM; 6 h; 300,000 compounds, 1.3% hits; AID 1662, 2009;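 active means mean replicate score, as percent of positive control median, at least 50; inconclusive means mean below 50 but one replicate at or above 50; inactive means mean and every replicate below 50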;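 further: strain carries kanamycin resistance gene driven by streptokinase promoter and grows in 40 µg/ml kanamycin; loss of luminescence reflects streptokinase promoter inhibition or plain growth inhibition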
TIM10 inh: growth inhibitors of isogenic TIM10 control yeast, primary screen, counter-screen for tim10-1 yeast inhibitor project, luminescence, uHTS | S. cerevisiae TIM10 strain growth, BacTiter-Glo luminescence, 24 h | inhibition, % at 10 µM | 330,000 compounds, 1.4% hits | AID 463195, 2010;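 active means inhibition of 40% or more at the single tested concentration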;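 further: wild-type TIM10 isogenic control strain grown at permissive 25 °C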
tim10-1 inh: growth inhibitors of tim10-1 mutant yeast, primary screen, luminescence, uHTS. inhibition, % at 20 µM. 330,000 compounds, 2.2% hits. S. cerevisiae tim10-1 ts strain growth, BacTiter-Glo, 24 h;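 active means inhibition of at least 40%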;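 further: mutant grown at 25 °C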
tim23-1 inh: growth inhibitors of tim23-1 mutant yeast, primary screen, luminescence, uHTS | 330,000 compounds, 1.3% hits | inhibition, % at 20 µM | S. cerevisiae tim23-1 growth, BacTiter-Glo luminescence, 24 h | AID 463212, 2010;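 active means growth inhibition of the mutant yeast at or above 50%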;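 further: temperature-sensitive mutant grown at 25 °C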
V-ATPase pH: regulators of yeast V-ATPase proton pumping, primary screen, pHLuorin cytosolic pH fluorescence. S. cerevisiae. response, % at 10 µM. 350,000 compounds, 0.37% hits. AID 504577, 2011; in the data active means response mostly above about 7.3%, no sharp cut-off; inactive means mostly below about 5.4%; further: actives read high
tim23-1 conf: tim23-1 mutant yeast growth inhibitors, confirmation, luminescence, single concentration; S. cerevisiae tim23-1 growth, BacTiter-Glo luminescence, 24 h; shares compounds with tim23-1 inh; 4,400 compounds, 83% hits; inhibition, % at 20 µM;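 active means inhibition above about 39% in either of two replicate wells at 20 µM, limit read from the data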;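 further: temperature-sensitive tim23-1 mutant grown at 25 °C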
Hits are given with their value; . = inactive; ? = inconclusive; / = no result shown. Sampled rows, rich in hits. Any-hit rate of the full collection: about 4.6%.

SMILES | PfHsp90 yeast 2 | SKKanGAS inh | TIM10 inh | tim10-1 inh | tim23-1 inh | V-ATPase pH | tim23-1 conf
CCN(CC(=O)Nc1c(F)cccc1F)C(=O)C1CCN(C(=O)Nc2ccccc2)CC1 | . | / | . | . | . | . | /
Cc1ccc(S(=O)(=O)NCc2csc(-c3cccs3)n2)cc1 | . | . | . | . | 58.9 | . | 43.0
COc1ccc(C(=O)Oc2cccc3cccnc23)cc1[N+](=O)[O-] | . | . | . | . | . | . | /
O=S(=O)(N/N=C\C=C\c1ccccc1)c1ccc(Br)cc1 | . | . | . | . | 56 | . | 42
CC1(C)C=Cc2c(ccc3c2OC[C@H](c2ccc(O)cc2O)C3)O1 | 106.0 | / | . | . | 74.8 | . | .
COc1ccc(/C=C/c2c([N+](=O)[O-])c(=O)n(C)c(=O)n2C)cc1O | . | . | . | . | . | . | /
NC(=S)N/N=C/c1coc2cc(Br)ccc2c1=O | . | . | . | . | 58 | . | 58
CCOC(=O)CNC(=O)CSc1nc(Cc2ccccc2)nc2ccccc12 | . | . | . | . | . | . | /
CC1=C(C#N)c2nc(N)c(C#N)c(C)c2/C1=C\c1ccc(OCC(=O)O)c(Cl)c1 | . | . | . | . | 54 | . | 49
O=C(N/N=C/C(Cl)=C/c1ccccc1)c1ccco1 | . | . | . | . | 63.7 | . | .
Cc1csc2nc(O)c(C(=O)NCCC3=CCCCC3)c(=O)n12 | . | . | . | . | 65.6 | . | 44.1
NC1=C(Br)C(=O)c2ccccc2C1=O | . | . | . | . | 55.9 | . | 51.7
CCOCCCN(C(=O)c1snc(C(N)=O)c1N)C(C(=O)NC1CCCC1)c1ccc(OC)cc1 (stereo not drawn) | . | . | . | . | . | . | /
O=C(Nc1ccc2c(c1)oc1ccccc12)c1ccc(Br)o1 | . | . | . | . | 52 | . | .
CCCCC1CN2CCc3c([nH]c4ccccc34)C2(C)C1 (stereo not drawn) | . | . | . | . | . | . | /
CN(Cc1ccccc1)C(=O)CN1CCN(S(=O)(=O)c2ccc(Cl)c(Cl)c2)CC1 | . | / | . | . | 52 | . | .
Cc1cc(OC(=O)N2CCOCC2)cc(C)c1Cl | . | . | . | . | . | . | /
Clc1ccc2nc(-c3ccccc3)cn2c1 | . | . | . | . | 52 | . | .
CCCCNC(=O)N1c2ccccc2CC1C (stereo not drawn) | . | . | . | . | . | . | /
CCN(C(=S)NC(=O)c1ccccc1Br)C1CCCCC1 | . | . | . | . | 58 | . | 44
COc1cc2ccccc2cc1C(=O)N(CCN(C)C)c1nc2c(F)cc(F)cc2s1 | . | . | . | . | . | . | /
Cc1c(NS(=O)(=O)c2cccs2)cccc1-c1nc2cccnc2s1 | . | . | . | . | 59 | . | 56
Cc1nn(C)c(C(=O)Sc2ccccc2)c1[N+](=O)[O-] | . | . | . | . | . | . | /
O=[N+]([O-])c1cc2c(cc1Br)-c1ccccc1C2 | / | / | / | / | / | . | /
COc1ccc(C(C[N+](=O)[O-])c2c(C)cc3ccccn23)c(OC)c1 (stereo not drawn) | . | . | . | . | 82 | . | 75
SMILES | PfHsp90 yeast 2 | SKKanGAS inh | TIM10 inh | tim10-1 inh | tim23-1 inh | V-ATPase pH | tim23-1 conf
CCCC(=O)c1ccc(N2CCOCC2)c(F)c1 | . | . | . | . | . | . | /
Cc1ccc(C(=O)Nc2nc(-c3ccccn3)cs2)s1 | . | / | . | . | 62 | . | 55
COC(=O)c1cc(CN2CCN(c3ccccc3)CC2)ccc1O | . | . | . | . | . | . | /
c1ccc(-c2nc3ccccc3[nH]2)cc1 | . | . | . | . | 50 | . | 46
Cc1cccc(OCCC(=O)Nc2ccc(Cl)cc2F)c1 | . | . | . | . | . | . | /
Cc1ccc(C)c(Oc2ncnc(N)c2[N+](=O)[O-])c1 | . | . | . | . | . | . | /
C[n+]1c2n(c3ccccc31)N=C(c1ccc(-c3ccccc3)cc1)CS2 | . | . | . | . | 60.0 | . | 47.0
Cc1cc(-c2ccccc2)nc(N/N=C/c2ccc(N(C)C)cc2)n1 | . | . | . | . | . | . | /
O=C(COc1cccc(C(F)(F)F)c1)Nc1cccc(S(=O)(=O)NC2=NCCCCC2)c1 | . | / | / | / | / | . | /
NC1=NS(=O)(=O)NC1c1ccc(F)cc1 (stereo not drawn) | . | . | . | . | . | . | /
O=C(Nc1ccc2ccccc2c1)c1ccc(Br)o1 | . | . | . | . | 56 | . | 52
CC1CCCCC1NC(=S)NC(=O)c1cccs1 (stereo not drawn) | . | . | . | . | 52 | . | 54
Cn1cc(/C=N/NC(=O)COc2ccccc2[N+](=O)[O-])c2ccccc21 | . | . | . | . | . | . | /
O=C(COC(=O)CC1CCCC1)Nc1ccc(Cl)cc1 | / | / | . | . | 62 | . | 55
COC(=O)COc1ccccc1C(N)=O | . | . | . | . | . | . | /
Nc1ccc(O)c2c1C(=O)c1ccccc1C2=O | . | . | . | . | 53.1 | . | 54.9
C[C@H](CO)N1C[C@H](C)[C@@H](CN(C)Cc2ccc(C(=O)Nc3ccccc3N)cc2)Oc2c(NC(=O)C3CCCCC3)cccc2C1=O | . | / | . | . | . | . | /
CSC[C@H]1CN(c2ccccc2)C(=O)[C@@H]1CC(=O)Nc1ccccc1 | / | / | / | / | / | . | /
COC(=O)C(Cc1c[nH]c2ccccc12)NC(=O)c1cc(-c2ccc(OC)c(OC)c2)oc1C (stereo not drawn) | . | . | . | . | . | . | /
CCOc1cc(-c2nc3ccccc3s2)ccc1O | . | . | . | . | 58.8 | . | .
Cc1ccc(CNC(=O)c2cc3cc(Br)ccc3oc2=N)cc1 | . | . | . | . | . | . | /
Cc1csc2nc(O)c(C(=O)NCCCc3ccccc3)c(=O)n12 | . | . | . | . | 72.7 | . | 53.3
O=C(O)c1cccc2c1C(=O)c1ccc(-c3ccc(Cl)c(C(F)(F)F)c3)cc1S2(=O)=O | . | / | . | . | . | . | /
FC(F)(F)C(F)(F)C(F)(F)c1nnc2ccc(N3CCOCC3)nn12 | . | . | . | . | . | . | /
Cc1cc(C)nc(OC(=O)c2ccc(Cl)cc2Cl)n1 | / | . | . | . | 74 | / | 67
C[C@@H]1CN([C@H](C)CO)C(=O)CCCn2nncc2CO[C@H]1CN(C)S(=O)(=O)c1ccccc1F | / | / | / | / | / | . | /

Screens deposited in PubChem BioAssay by several laboratories.
